Source: PubChem (several laboratories)
Mcl1-Bid inh = Mcl-1/Bid binding inhibitors, primary screen, biochemical, TR-FRET, 1536-well; actives 0.97% (n = 220,000); TR-FRET Mcl-1/Bid-Dy647 peptide binding; inhibition, % at 21.7 µM;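 active means compounds that cut the binding signal by more than half at the single screening dose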;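 further: His-tagged Mcl-1 with europium anti-His antibody binding Bid BH3 peptide; 0% = Mcl-1 plus peptide wells and 100% = peptide-only wells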
14-3-3 Bad PPI = inhibitors of 14-3-3 zeta/Bad binding, primary screen, biochemical, TR-FRET, bovine 14-3-3 zeta; actives 0.71% (n = 220,000); AID 781, 2007; TR-FRET 14-3-3zeta/Dy647-pBad peptide displacement, 1 h; inhibition, % at 21.7 µM;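 active means inhibition above about 70%, limit read from the data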;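 further: 0% = full 14-3-3 plus peptide FRET controls and 100% = background without 14-3-3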
eIF4E-4G inh = eIF4E–eIF4G protein interaction inhibitors, primary screen, biochemical, uHTS, TR-FRET, eIF4GI fragment | inhibition, % at 21.7 µM | TR-FRET eIF4E-eIF4GI(517-606) binding, 2 h | Eukaryotic translation initiation factor 4E (Mus musculus) + Eukaryotic translation … | actives 0.37% (n = 220,000);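 further: 0% = full FRET control wells and 100% = background wells lacking eIF4GI fragment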
Mcl1-Noxa inh = Mcl-1/Noxa binding inhibitors, primary screen, biochemical, TR-FRET, 1536-well; TR-FRET Mcl-1/Noxa peptide binding, 2 h; inhibition, % at 21.7 µM; actives 1.5% (n = 220,000);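 active means compounds that cut the protein-peptide binding signal by more than 50% relative to plate controls in a single-dose test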;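 further: His-tagged Mcl-1 with rhodamine Noxa BH3 peptide and terbium anti-His antibody; 0% = Mcl-1 plus Noxa peptide wells and 100% = peptide-only wells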
NCF1 inh = p47phox/p22phox peptide binding inhibitors, primary screen, biochemical, uHTS, NADPH oxidase regulatory subunit; Neutrophil cytosol factor 1 (Homo sapiens), P14598; fluorescence polarization, 2 h; inhibition, % at 24.7 µM; actives 0.53% (n = 220,000);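 further: 0% = p47phox with labelled peptide and 100% = labelled peptide alone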
Bim-Mcl-1 = inhibitors of Bim peptide binding to Mcl-1, primary screen, biochemical, bead-based flow cytometry, multiplex | Bim peptide-Mcl-1 binding | inhibition, % at 10 µM | actives 0.1% (n = 190,000) | AID 1009, 2008; in the data active means inhibition above about 40%;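 further: 0% = no compound tracer wells and 100% = peptide blocker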
An asterisk follows results filed as active; x = not tested or not shown; [ ] = dose if it differs, or a comment. Sampled rows, rich in hits. Any-hit rate of the full collection: about 3.3%.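 How the source made its calls, unless noted: active means inhibition above about 30% (limit read from the data); inactive means the rest.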

SMILES | Mcl1-Bid inh | 14-3-3 Bad PPI | eIF4E-4G inh | Mcl1-Noxa inh | NCF1 inh | Bim-Mcl-1
CCOc1ccccc1NC(=O)c1cc(-c2ccncc2)nc2c(Cl)cccc12 | 51* | 73* | 13 | 16 | 40* | 5
COc1ccc(C(=O)Nc2nc3cc4c(cc3s2)OCO4)c(OC)c1 | 51* | 19 | 3 | 52* | -5 | x
O=C(CN1CCCC1)Nc1ccc(-c2nc3cc(NC(=O)CN4CCCC4)ccc3o2)cc1 | -3 | 6 | -5 | 18 | -24 | -3
COc1ccc(/C=C/CN2CCCC(CCC(=O)NCc3ccc(F)c(F)c3)C2)cc1 (centres undefined) | -20 | 7 | 2 | 20 | -20 | 0
COc1ccc(NC(=O)Cn2c(NCC(C)O)nc3ccccc32)cc1Cl (centres undefined) | -12 | -5 | 6 | 23 | -4 | 0
Cc1ccc(C)c(N2CCN(c3ccncc3N)CC2)c1 | -21 | -4 | -1 | 20 | -11 | x
Cc1nn(CC(O)COc2ccc3c(c2)CCC3)c(C)c1Br (centres undefined) | 3 | 0 | 2 | 6 | -11 | -3
COc1cc(OC)cc(C(=O)N[C@H](C(=O)OCC(=O)NC(=O)c2cccn2C)C(C)C)c1 | 92* | -13 | 3 | 16 | -7 | 0
Clc1ccc(-n2cc(COCc3ccccc3)nn2)cc1 | -1 | -3 | 0 | 3 | 0 | 1
COc1ccc(NC(=O)CSc2ccc3c4c(cccc24)C(=O)c2ccccc2-3)cc1 | 45 | 28 | -10 | 18 | -51 | -2
Clc1ccc(-c2nc(/C=N/N3CCOCC3)c3ccccn23)cc1 | -27 | -5 | 12 | 25 | -17 | -3
O=C(Nc1nc2ccc([N+](=O)[O-])cc2s1)c1ccco1 | 17 | 49 | 4 | 56* | 6 | -1
COc1ccc(Cn2c(SCc3ccc(C)cc3)nc3cc(OC)c(OC)cc3c2=N)cc1Cl | 15 | 6 | 1 | -3 | 35* | -2
O=C(O)c1ccc(-n2cccc2/C=C2/NC(=O)N(c3cccc(Cl)c3)C2=O)cc1 | -41 | 80* | 38* | 74* | -26 | 0
Cc1cccc(NC(=O)Cn2c(=O)oc3ccccc32)c1 | -12 | -2 | 6 | 16 | 9 | 0
COC(=O)c1ccc(C2Nc3cccc4cccc(c34)N2)cc1 | -31 | -11 | -2 | 40 | 0 | 1
CC(C)N(C)CCOC(=O)/C=C/c1ccccc1 | -16 | 24 | -17 | 1 | 38* | -5
CCN1C(=O)/C(=C\c2ccc(-c3ccc([N+](=O)[O-])cc3OC)o2)SC1=Nc1cccc(C(=O)O)c1 | 70* | 60 | 64* | 98* | -12 | -6
C=C(C)CSc1cc(C)c(C#N)c2nc3ccccc3n12 | -9 | 4 | 9 | 50 | 0 | -4
CCOC(=O)c1ccccc1-c1csc(N)n1 | -7 | 3 | -4 | 5 | 5 | 1
Cc1ccc2c(c1)/C(=C/c1ccco1)C(=O)N2 | -36 | -16 | -1 | 7 | -12 | -2
Cc1cc2nnc(SCC(=O)N3CCCCC3)n2c(N)n1 | 3 | -2 | -1 | -1 | -24 | 0
Cc1ccc(-c2nc(-c3ccc(Cl)cc3)sc2CC(=O)O)c(C)c1 | 12 | -3 | 3 | 3 | x | 0
CCOc1ccc(NC(=O)c2ccc(NC(=O)c3cn4c5c(c(N6CCN(C)CC6)c(F)cc5c3=O)OCC4C)cc2)cc1 (centres undefined) | -113 | -22 | -34 | -36 | 82* | -8
NC(=O)CC(NC(=O)c1ccccc1)c1ccc(NCCc2cccc(F)c2)c([N+](=O)[O-])c1 (centres undefined) | -40 | 3 | 96* | -3 | -5 | x
SMILES | Mcl1-Bid inh | 14-3-3 Bad PPI | eIF4E-4G inh | Mcl1-Noxa inh | NCF1 inh | Bim-Mcl-1
COc1ccc(-c2cc3ccccc3oc2=O)cc1NC(=O)c1ccc([N+](=O)[O-])o1 | 65* | 80*[fluorescence artefact?] | 13 | 27 | 40* | 3
CSc1ccc(/C=N/NC(=O)CN2CCN(Cc3ccccc3Cl)CC2)cc1 | -6 | 6 | -5 | 8 | -1 | -2
CCN1CCN(C(=S)c2ccc(-c3ccccc3)cc2)CC1 | -35 | -6 | 0 | 16 | -9 | -7
O=C1c2ccccc2NC(c2ccc([N+](=O)[O-])cc2)N1O (centres undefined) | -9 | -6 | -2 | -5 | 1 | 0
CCOC(=O)c1sc(/N=C/c2ccc(O)cc2O)cc1C | -48 | -10 | 10 | 57* | -16 | -1
c1ccc(-c2cnnc(SCc3cn4cccnc4n3)n2)cc1 | -15 | 78* | 6 | -12 | -5 | 1
CN1c2ccsc2C(O)=C(C(=S)Nc2ccc(F)c(Cl)c2)S1(=O)=O | 54* | 10 | -2 | 34 | -6 | -6
Cc1ccc(S(=O)(=O)N(CC(=O)N/N=C/c2cccc(Cl)c2)c2cccc3cccnc23)cc1 | 86* | 1 | -12 | -18 | -6 | -1
CCOC(=O)c1ccc(N=Nc2c(C)c(C#N)c(O)[nH]c2=O)cc1 | -22 | 6 | 11 | 88* | 0 | -2
CCN1CCN(C(c2ccccc2)c2nnnn2Cc2ccccc2)CC1 (centres undefined) | 34 | 62 | 8 | 43 | 2 | -2
CCOC(=O)N1CCN(C(=O)c2ccc(CS(=O)(=O)c3ccccc3OC)o2)CC1 | -44 | -2 | -3 | 59* | -1 | 2
Cc1ccc(C(=O)N[C@H](C(=O)Nc2cc(Cl)cc(Cl)c2)C(C)C)cc1 | -41 | 10 | -9 | -16 | -10 | -3
Cc1ccc2sc(=O)[nH]c2c1 | -16 | -11 | 4 | 0 | -7 | x
Cn1c(=O)nc2n(Cc3ccccc3)c3cccc(Cl)c3cc-2c1=O | 62* | 7 | 11 | 36 | -1 | -5
Cc1ccc(-c2[nH]ncc2/C=N/n2c(COc3ccccc3)nc3ccccc3c2=O)cc1 | 10 | 19 | 2 | -15 | 11 | -1
COc1cccc(Nc2nnc(SCC(=O)Nc3sccc3C(N)=O)s2)c1 | 4 | 60 | 6 | 60* | -35 | 0
COc1ccc(C(=O)NCc2nnc(SCC(=O)N3CCc4ccccc43)n2CCc2ccccc2)cc1 | 11 | -8 | -5 | 17 | -8 | -4
